Test results taken from PubChem BioAssay (NCI).
About 79,000 compounds went through this panel and 15% of them were active in at least one assay; those are over-represented in the sample as a whole. No stated cut-off is given here; in the data, active means growth inhibition above about 70%; inactive means the rest.

Columns and labels:
[1] = NCI Yeast Anticancer Drug Screen. Data for the rad50 strain (AID 155);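 further: 0% = growth of vehicle-only cultures of the same strain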; conditions: S. cerevisiae rad50 strain growth inhibition; at 50.0 µM; active compounds read high
Summary of the method: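 Compounds were tested on a yeast strain with an engineered DNA damage repair alteration; the reported value is growth inhibition normalised to vehicle treatment.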

[2] = NCI Yeast Anticancer Drug Screen. Data for the mec2-1 strain (AID 157); conditions: S. cerevisiae mec2-1 strain, at 50.0 µM, active compounds read high
Summary of the method: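 Cells of the genetically defined mec2-1 yeast strain are incubated with test compound. Inhibition of growth is calculated against vehicle-treated controls.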

[3] = NCI Yeast Anticancer Drug Screen. Data for the sgs1 mgt1 strain (AID 161);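 further: 0% = growth of cultures given vehicle only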; conditions: S. cerevisiae sgs1 mgt1 strain, at 50.0 µM, active compounds read high
Summary of the method: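 Read-out: growth inhibition vs vehicle controls. Cells: mutant yeast strain deficient in DNA damage repair.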

[4] = NCI Yeast Anticancer Drug Screen. Data for the cln2 rad14 strain (AID 165);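 further: 0% = growth equal to vehicle treated cultures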; conditions: S. cerevisiae cln2 rad14 strain, at 50.0 µM, active compounds read high
Summary of the method: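 The screen exposed genetically defined yeast (cln2 rad14) to test compounds and scored growth inhibition relative to vehicle-treated controls.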

[5] = NCI Yeast Anticancer Drug Screen. Data for the bub3 strain (AID 167); conditions: S. cerevisiae bub3 mutant strain, at 50.0 µM, active compounds read high
Summary of the method: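 Growth of a checkpoint-deficient yeast mutant is measured after compound exposure. Values represent inhibition relative to vehicle.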

[6] = NCI Yeast Anticancer Drug Screen. Data for the mlh1 rad18 strain (AID 175); conditions: S. cerevisiae mlh1 rad18 strain growth inhibition; at 50.0 µM; active compounds read high
Summary of the method: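 Compound-treated yeast growth, normalised to vehicle controls. Strain bears defined DNA repair mutations.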

Measured: growth inhibition

O=C(O)Cc1cc(=O)oc2cc(O)c(Cl)cc12
inactive: [1] 1.75% | [2] -20% | [3] -7.15% | [4] 15.8% | [5] 3.25% | [6] -5.55%

O=C(Nc1ccccc1)OC1OC(COC(=O)c2ccccc2)C(OC(=O)c2ccccc2)C1OS(=O)(=O)c1ccc([N+](=O)[O-])cc1 (stereo not given)
inactive: [1] -18.1% | [2] 0.15% | [3] -18.2% | [4] -25.6% | [5] -13.1% | [6] -15.8%

N=c1ncn(C/C=C/c2ccccc2)c2nc[nH]c12
inactive: [1] -12.7% | [2] -28.4% | [3] -8.55% | [4] -11.4% | [5] -63.3% | [6] 5%

CN(C)C1C=CS(=O)(=O)C1 (stereo not given)
inactive: [1] -9.55% | [2] -13.9% | [3] -4.4% | [4] -47.5% | [5] 0.95% | [6] -4.95%

Cc1cc(=O)oc2c(CNC(CC(C)C)C(=O)O)c(O)ccc12 (stereo not given)
inactive: [1] -51.9% | [2] -32.3% | [3] -46.6% | [4] -16.4% | [5] -24.8% | [6] -63.1%

COc1ccccc1NC(=O)C1=C(C)NC(C)=C(C(=O)Nc2ccccc2OC)C1c1ccccc1OC
inactive: [1] 15.2% | [2] -6.65% | [3] -26.8% | [4] 17.1% | [5] 0.35% | [6] 1.85%

CC1C/C=C2\CSC(NC(=O)/C3=C\N(C/C=C/C=C/C(O)CC(O)CC(=O)N3)C2=O)C(=O)O1 (stereo not given)
inactive: [1] 13.7% | [2] 11.7% | [3] 22.2% | [4] 19% | [5] 17.5% | [6] 18.2%

COc1ccccc1Nc1nc(N)nc(N)c1N
inactive: [1] 0.85% | [2] -3.65% | [3] 5% | [4] -3.75% | [5] -4.9% | [6] 11.2%

COc1cc(SC)c(OC)cc1C
inactive: [1] 4.15% | [2] 0.65% | [3] -12.4% | [4] -22.4% | [5] -6% | [6] 4.85%

COc1ccc(C2c3cc4c(cc3OC(N3CCOCC3)C2C)OCO4)cc1 (stereo not given)
inactive: [1] -12.4% | [2] -22.1% | [3] -20.2% | [4] -3.95% | [5] -32.9% | [6] -57.2%

OC1(c2ccc(C3(O)C(c4ccccc4)=C(c4ccccc4)C(c4ccccc4)=C3c3ccccc3)cc2)C(c2ccccc2)=C(c2ccccc2)C(c2ccccc2)=C1c1ccccc1
inactive: [1] 5.6% | [2] -1.75% | [3] -1.7% | [4] -6.6% | [5] -2.15% | [6] 9.85%

COC(=O)C(C)OC(=O)OCC(C)C (stereo not given)
inactive: [1] -11.1% | [2] -1.9% | [3] 0.15% | [4] -2.95% | [5] -2.95% | [6] -11.8%

O=C1CCCc2c1cc1c3c(cccc23)CC1
inactive: [1] -9.9% | [2] -23.2% | [3] 0.7% | [4] -15.6% | [5] 9.8% | [6] -1.85%

Cc1ccc2c(c1)C(=Nc1ccc(Cl)cc1)C(=O)N2
inactive: [1] -1.6% | [2] 1.7% | [3] 1.75% | [4] -0.55% | [5] 18.9% | [6] 13.1%

CCOC(=O)CNC(=O)C(Cc1ccccc1)NC(=O)c1ccccc1NC(=O)c1ccccc1 (stereo not given)
inactive: [1] 28.8% | [2] 20.8% | [3] 4.3% | [4] 13.3% | [5] 0.7% | [6] 22.2%

CCn1c(=O)c2ccccc2c2cc([N+](=O)[O-])ccc21
inactive: [1] 7.65% | [2] 18.1% | [3] 2.75% | [4] 17.1% | [5] 12.2% | [6] -2.7%

Brc1ccccc1C=NC12CC3CC(CC(C3)C1)C2
inactive: [1] -2.55% | [2] -7.5% | [3] 2.25% | [4] -55.1% | [5] -3.45% | [6] -5%

Cc1ccc(S(=O)(=O)N(C)c2cc(Cl)c(C(=O)O)cc2Cl)cc1
inactive: [1] -0.7% | [2] -14.9% | [3] 5.85% | [4] 4.05% | [5] -14.3% | [6] 15.1%

CCNOCc1ccccc1
inactive: [1] -4.35% | [2] -11.7% | [3] -11% | [4] -18.1% | [5] -0.45% | [6] -9.95%

CCC(CO)(CO)CBr
inactive: [1] 3.75% | [2] -1.1% | [3] 0.6% | [4] -14.7% | [5] -4.9% | [6] 9.55%

CC[O-].CC[O-].O=Nc1ccc2cc([O-])ccc2c1.O=Nc1ccc2cc([O-])ccc2c1.[Ti+4]
inactive: [1] 34.9% | [2] 44.9% | [3] 59.5% | [4] 45% | [5] 52.6% | [6] 15.9%

O=c1[nH]c2cc3[nH]c(=O)c(=O)[nH]c3cc2[nH]c1=O
inactive: [1] -21.8% | [2] -16.6% | [3] -6.7% | [4] 8.85% | [5] -5.7% | [6] -17.2%

CC(C)(C)NC(NC(C)(C)C)=C(C(Cl)=C(Cl)Cl)[N+](=O)[O-]
inactive: [1] -2.1% | [2] -9.55% | [3] -6.15% | [4] 7.8% | [5] 12.7% | [6] -0.75%

CN(C)C(=S)/N=C(\N)N(C)C
inactive: [1] 4.2% | [2] -8.55% | [3] -3.8% | [4] -0.45% | [5] 1.7% | [6] 15.6%

O=P(NC1CCCCC1)(NC1CCCCC1)NC1CCCCC1
inactive: [1] 19.1% | [2] -1.75% | [3] -0.75% | [4] 12.1% | [5] 12.8% | [6] 14.2%

CC1=NN(C(=O)c2ccccc2O)C(=O)/C1=C/c1ccc(O)cc1
inactive: [1] 6.3% | [2] -16.1% | [3] -15.5% | [4] -5.65% | [5] -11.8% | [6] -27.6%

Cc1ccc(CSC(=S)NNc2ccccc2)cc1C
inactive: [1] -28.6% | [2] -44.3% | [3] -2.15% | [4] -13.6% | [5] -32.6% | [6] -35.8%

Cc1c(C(=O)O)c2cc3ccccc3cc2c(=O)n1C
inactive: [1] -22.1% | [2] -34.6% | [3] -10.1% | [4] -40.6% | [5] -23.9% | [6] -35%

CCC(C)c1cc(CN(C)C)cc(C(C)CC)c1O (stereo not given)
inactive: [1] 13.1% | [2] 1.1% | [3] 16.4% | [4] 13.8% | [5] 3.2% | [6] 9.05%

OC1CN(c2ccccc2)CC(O)CN(c2ccccc2)C1 (stereo not given)
inactive: [1] -8.1% | [2] 2.35% | [3] 7.3% | [4] -11.8% | [5] -16.1% | [6] 6.2%

CCC(=O)OC1CCC(OC(=O)CC)CC1 (stereo not given)
inactive: [1] 7.3% | [2] 9.8% | [3] 2.45% | [4] -1.9% | [5] -6.05% | [6] -6.2%

O=c1[nH]c(NCc2ccncc2)nc2nc[nH]c12
inactive: [1] 10.2% | [2] -3.8% | [3] -14.8% | [4] 3.1% | [5] -21.1% | [6] -52%

CCOc1ccc(/C=C/c2ccc(OCC)cc2)cc1
inactive: [1] -4.65% | [2] -16.4% | [3] -8.9% | [4] -1.5% | [5] 8.55% | [6] -24.3%

COc1cc(NS(=O)(=O)c2ccc(C)cc2)c2c(c1N)C(=O)c1ccccc1C2=O
inactive: [1] -3.4% | [2] -8.15% | [3] -4.1% | [4] 5.35% | [5] 5.55% | [6] -1.05%

COc1cc(C(=O)O[C@H]2CCC3CCC2N3C)cc(OC)c1OC (stereo not given in full)
inactive: [1] -46.4% | [2] -31.7% | [3] -4.05% | [4] -9.45% | [5] -3.85% | [6] -47%

COc1cc(O)c(C(=O)CC(C)=O)c(OC)c1
inactive: [1] -14.9% | [2] -14.8% | [3] -3.7% | [4] -0.9% | [5] 10.9% | [6] -11.7%

CCOC(=O)C1=C(C)C/C(=N/NC(N)=O)CC1
inactive: [1] 6.35% | [2] -17.9% | [3] -0.95% | [4] 0.05% | [5] -0.95% | [6] -7.85%

COc1cccc(NC(=O)CSc2nnc(Cc3ccccc3)o2)c1
inactive: [1] -18.8% | [2] -11.9% | [3] -20.8% | [4] -8.2% | [5] -12.4% | [6] -36.5%

O=C(/C=N\O)c1ccncc1
inactive: [1] -13.8% | [2] -16.9% | [3] -30.8% | [4] -16.1% | [5] -8.65% | [6] -35.7%

CN(Cc1ccccc1)C(=O)c1ccc(Cl)cc1
inactive: [1] -1.35% | [2] 3.75% | [3] 6.25% | [4] 0.6% | [5] 1.25% | [6] -0.1%
